Results: PubChem BioAssay (Tox21)
Where “and” joins values, the source holds several entries; their conditions need not be identical. Equal values may be shown once. Inconclusive results are not listed. Where a call stands in place of a potency, no number is given. More than one record can exist for a structure, and the calls need not agree. Calls of active or inactive are those of the source. The call rests on the fitted dose curve; in most records, active means well fitted cell-killing curve with a large enough effect in the repeat runs; inconclusive means weak or mixed curves; inactive means flat fitted curve, though single readings scatter.

Assay: qHTS RealTime-Glo MT Cell Viability Assay in HepG2 cells - 8 hour (AID 1224873); further: nearly all actives have a fitted effect of over 55% in size
Settings: RealTime-Glo luminescence; series mostly up to 76.8 µM; viability change, negative = cytotoxic: at the top concentration
From the text: National Center for Advancing Translational Sciences [NCATS]
NIH Chemical Genomics Center [NCGC]
U.S. Environmental Protection Agency [EPA]
National Institutes of Environmental Health Sciences [NIEHS]
National Toxicology Program [NTP]
U.S. Food and Drug Administration [FDA]
Measure of cell viability is critical in the cell-base assay. Analysis of cell viability is necessary for the characterization of cell responses to cytotoxic drugs and environmental stress. A RealTime-Glo MT Cell Viability Assay to monitor cell viability in real time of continues cell culture during 40 hours of compound treatment was used to screen Tox21 10K library compounds in HepG2 cells. The RealTime-Glo MT Cell Viability Assay is a nonlytic, homogeneous, bioluminescent method to measure cell viability in real time using a simple, plate-based method. The assay involves adding NanoLuc luciferase and a cell-permeant prosubstrate to cells in culture. Viable cells reduce the proprietary prosubstrate to generate a substrate for NanoLuc luciferase. This substrate diffuses from cells into the surrounding culture medium, where it is rapidly used by the NanoLuc Enzyme to produce a luminescent signal. The signal correlates with the number of viable cells, making the assay well suited for cytotoxicity studies.
Tox21 Assay Protocol Summary:
The mixture of HepG2 cell suspension and reagents were dispensed at 600cells/6 ul/well in 1536-well tissue culture treated black solid bottom plates using a Multidrop dispenser. After the assay plates were incubated at a 37 C/5% CO2 incubator for 5 hours, 23 nL of compounds dissolved in DMSO, positive and negative controls was transferred to the assay plate by a pintool work station. The plates were incubated at 37 C for 40 hours. The luminescence intensity were measured at 0h, 8h, 16h, 24h, 32h and 40h time points using ViewLux plate reader during compound treatment.
Potency means the concentration at half of the fitted maximal effect.

Row | SMILES | Potency | viability change, negative = cytotoxic
1 | O=C(O)c1nn(Cc2ccc(Cl)cc2Cl)c2ccccc12 | inactive | 
2 | CC(C)Nc1ccc(Nc2ccccc2)cc1 | 48.8 µM (active) and 38.9 µM (active) | 
3 | CC1(C)Cc2cccc(O)c2O1 | inactive | 
4 | CCNc1nc(Cl)nc(NC(C)(C)C#N)n1 | inactive | 
5 | CC(C)(c1ccccc1)c1ccc(O)cc1 | inactive and 49 µM (active) | 
6 | N#CCCCCC#N | inactive | 
7 | OCCOCCO | inactive | 
8 | Cc1ccc([N+](=O)[O-])cc1 | inactive | 
9 | CCCCOC(=O)COC(=O)c1ccccc1C(=O)OCCCC | inactive | 
10 | COc1ccc(C=O)cc1OC | inactive | 
11 | C=C(C)C#N | inactive | 
12 | CC(C)(C#N)N=NC(C)(C)C#N | inactive | 
13 | Brc1ccc(Br)cc1 | inactive | 
14 | Oc1ccc(Cl)cc1Cl | inactive | 
15 | [CH3][Sn]([Cl])([Cl])[Cl] | inactive | 
16 | CCOP(=S)(OCC)OP(=S)(OCC)OCC | inactive | 
17 | CC(C)(O)C(=O)Nc1ccc([N+](=O)[O-])c(C(F)(F)F)c1 | inactive | 
18 | CC(C)=CC1C(C(=O)OCN2C(=O)C3=C(CCCC3)C2=O)C1(C)C (stereo not given) | inactive | 
19 | CC1(C)C(C(=O)OC(C#N)c2cccc(Oc3ccccc3)c2)C1(C)C (stereo not given) | inactive | 
20 | c1ccc(C2CO2)cc1 (stereo not given) | inactive | 

Row | SMILES | Potency | viability change, negative = cytotoxic
21 | CCCCCCCCCCCCCl | inactive | 
22 | CCOP(=O)(OCC)OCC | inactive | 
23 | S=c1[nH]c2ccccc2[nH]1 | inactive | 
24 | C[N+](C)(C)C | inactive | 
25 | NN=C(N)N | inactive | 
26 | COP(=S)(OC)SCn1nnc2ccccc2c1=O | inactive | 
27 | Clc1cccc(Cl)c1 | inactive | 
28 | CC(C)COC(=O)c1ccccc1C(=O)OCC(C)C | inactive | 
29 | CN(C)c1nc(=O)n(C2CCCCC2)c(=O)n1C | inactive | 
30 | CCC1(c2ccc(N)cc2)CCC(=O)NC1=O (stereo not given) | inactive | 
31 | O=C(O)CF | inactive | 
32 | CC1=C(C(=O)Nc2ccccc2)SCCO1 | inactive | 
33 | Clc1ccc(C(Cl)(Cl)Cl)cc1 | inactive | 
34 | ClC(Cl)=C(Cl)C(Cl)=C(Cl)Cl | inactive | 
35 | CCNCC | inactive | 
36 | CC1CC(=O)O1 (stereo not given) | inactive | 
37 | CCOP(=O)(O)OCC (tested in a mixture with another compound) |  | -0.198% (inactive)
38 | O=S(=O)(O)C(F)(F)C(F)(F)C(F)(F)C(F)(F)C(F)(F)C(F)(F)C(F)(F)C(F)(F)F | inactive | 
39 | COP(=O)(NC(C)=O)SC (stereo not given) | inactive | 
40 | O=NN1CCOCC1 | inactive | 
